# GPR151 activ: activators of human GPR151, primary screen, cell-based, PathHunter beta-arrestin, luminescence | G-protein coupled receptor 151 (Homo sapiens), Q8TDV0 | PathHunter beta-arrestin GPR151 cells | activation, % at 11.2 µM | 1% of 650,000 active; in the data active means activation above about 4.9%;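 further: 0% = median of compound wells and 100% = cells with positive control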
# FBW7 act: FBW7 E3 ligase activators, primary screen, biochemical, AlphaScreen, human; F-box/WD repeat-containing protein 7 (Homo sapiens), Q969H0; AlphaScreen FBW7–phospho-cyclin E peptide binding, activator screen; normalized activity (activation), % at 26.1 µM; 0.13% of 650,000 active; AID 1259310, 2017; in the data active means normalized activity above about 1.9%;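 further: purified mutant Fbw7 with reduced substrate affinity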
# TEAD-YAP block: TEAD-YAP interaction inhibition, primary screen, TEAD-YAP interaction inhibitor project, luminescence, HEK-TIYL cells. TEAD-Gal4/YAP UAS-luciferase luminescence. inhibition, % at 9.12 µM. AID 1259422, 2018. 1.4% of 640,000 active; in the data active means inhibition above about 32%;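 further: 0% = median of test compound wells and 100% = reference inhibitor wells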
# MITF primary: MITF inhibitors, primary screen, biochemical, AlphaScreen, human | AlphaScreen MITF homodimerization, bead proximity signal | inhibition, % at 2.6 µM | 0.91% of 650,000 active; in the data active means inhibition above about 50%;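 further: 0% = vehicle wells with protein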
# GPR151 confirm: GPR151 activators, triplicate retest, confirmation, cell-based, PathHunter beta-arrestin, luminescence. shares compounds with GPR151 activ. GPR151 PathHunter beta-arrestin cells, 90 min; % of EA-reagent control over plate median. activation, % at 11.2 µM. 6,700 tested, under 10 active. AID 1508609, 2020;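 active means mean percent activation across replicates above the confirmation screen cutoff of 4.91%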
# GPR119 counter: GPR119 activators in beta-arrestin cells, counter-screen for GPR151 activator project, cell-based, PathHunter beta-arrestin, luminescence, triplicate | shares compounds with GPR151 activ | 90 min; 0 = compound-well median, 100 = enzyme-acceptor control | activation, % at 11.2 µM | 0.3% of 6,700 active;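 active means mean percent activation in the counterscreen above 29.09%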;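 further: counterscreen on off-target GPR119 to flag nonselective hits from the GPR151 activator screen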
# Target sequence (Q8TDV5 whole entry, looked up): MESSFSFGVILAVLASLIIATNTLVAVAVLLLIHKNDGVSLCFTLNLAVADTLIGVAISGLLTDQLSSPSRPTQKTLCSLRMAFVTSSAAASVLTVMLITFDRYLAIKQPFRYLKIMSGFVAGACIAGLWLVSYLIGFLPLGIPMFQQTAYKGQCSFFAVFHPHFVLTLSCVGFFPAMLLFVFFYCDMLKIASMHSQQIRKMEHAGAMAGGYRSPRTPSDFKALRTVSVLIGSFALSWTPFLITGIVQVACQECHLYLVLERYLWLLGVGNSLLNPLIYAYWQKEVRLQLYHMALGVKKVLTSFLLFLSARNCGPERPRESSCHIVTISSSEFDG
# * hit, by the source's call; x = no result shown; ! = repeats disagree. In the library only some 3.5% were active in any assay of this set; here they are far more common.
SMILES,GPR151 activ,FBW7 act,TEAD-YAP block,MITF primary,GPR151 confirm,GPR119 counter
CC1(C(=O)NC2CCCCCC2)CN(S(C)(=O)=O)CC(=O)N1c1ccc(Cl)cc1 (stereo unspecified),7.7*,0,-3,0,-1,-12
c1ccc(Cc2nnc3sc(-c4ccco4)nn23)cc1,4,0,-16,1,x,x
O=C(CSc1nnc(-c2cccnc2)o1)Nc1nc(-c2ccccc2)cs1,7.5*,0,3,10,-1,-2
COCCOC(=O)C1=C(C)NC2=C(C(=O)CC(c3ccc(Cl)cc3)C2)C1c1cccc(OC)c1OC (stereo unspecified),0,0,19,-7,x,x
COCCCNC(=O)c1ccc(CNC(=O)c2ccc3c(c2)OCO3)cc1,5.7*,0,3,5,-1,-5
C(=N\Nc1nc2ccccc2o1)/c1ccco1,-4,0,-54,2,x,x
COc1ccc(-c2noc(CN3CCCN(c4ccc(F)cc4)CC3)n2)c(OC)c1OC,0,0,-16,6,x,x
CC[C@@H](C(=O)C(C)[C@@H](O)[C@H](C)CCc1ccc(C)c(O)c1C(=O)O)C1OC(CC)(C2CC[C@](O)(CC)[C@H](C)O2)C[C@@H]1C (stereo partly specified),13*!,1,-11,6,3,51*
O=C1CCCN1CCn1cnc2c(Nc3ccc(N4CCOCC4)cc3)nc(N3CCc4ccccc4C3)nc21,13*,0,3,-5,0,-6
COCCn1c2c(=O)n(C)c(=O)n(C)c2n2c(-c3ccc(OCc4ccccc4)cc3)nnc12,1,0,6,1,x,x
CS(=O)(=O)N(CC(=O)O)c1cc(C(F)(F)F)ccc1Cl,6.3*,0,6,3,-1,-10
CCOc1cccc(C2NC(C)(C(=O)O)C3C(=O)N(c4ccccc4OC)C(=O)C23)c1O (stereo unspecified),1,0,-7,-7,x,x
O=C(CCc1nnc(-c2ccsc2)o1)N1CCCCC1CCc1ccccn1 (stereo unspecified),6.5*,0,-21,11,1,2
O=C1CCCN1CCCNc1nc(NCc2cccc(C(F)(F)F)c2)c2ncn(C3CCCCC3)c2n1,5.9*,0,-11,8,1,1
Cc1ccccc1CNC(=O)CN(c1cccc(Cl)c1Cl)S(C)(=O)=O,3,0,0,-13,x,x
CCOC(=O)c1ccc(NC(=O)CCSc2nc(N)c3c(C)c(C)sc3n2)cc1,6.8*,0,1,1,0,0
COc1ccccc1CN1C[C@@H]2C[C@@H](c3ccc(C#CC(C)(C)O)cc3)N3CCC[C@@]23C1=O,0,0,0,-3,x,x
O=C(Cc1ccc(F)cc1F)Oc1ccccc1F,0,0,11,21,x,x
O=C(CSc1nnc(-c2cccnc2)o1)c1ccccc1,5.9*,0,-21,5,0,4
COC(=O)C1=CN(C2CC2)C=C(C(=O)OC)C1c1cccc(OC)c1,5.5*,0,4,-14,1,13
COc1ccc(N2CCN(Cc3ccc([N+](=O)[O-])s3)CC2)cc1,5.1*,0,4,56*,0,9
COc1ccc2c(c1)CCC(C)N2S(=O)(=O)c1ccc(C2CNC(=O)C2)cc1 (stereo unspecified),8.3*,0,3,2,0,4
CCOC(=O)C1CCN(C(=O)c2cc(Cl)ccc2Cl)CC1,1,0,6,10,x,x
CC(=O)Nc1ccc(-c2nnn(CC(=O)Nc3ccc(C)c(C)c3)n2)cc1Cl,0,0,3,8,x,x
Cc1cccc(CN2CCC(N3CCC[C@H]3CO)CCC2=O)c1 (stereo partly specified),11*,0,5,-2,0,-7
SMILES,GPR151 activ,FBW7 act,TEAD-YAP block,MITF primary,GPR151 confirm,GPR119 counter
CCOc1cccc(N2C(=O)CC(N3CCN(c4ccccn4)CC3)C2=O)c1 (stereo unspecified),0,0,5,-11,x,x
COc1ccc(S(=O)(=O)NCC(c2ccco2)N(C)C)cc1F (stereo unspecified),6.5*,0,-5,11,-1,-8
CC(=O)c1c(Nc2ccccc2O)oc(C)cc1=O,-1,0,-14,11,x,x
O=C(COc1ccccc1)Nc1ccc2oc(-c3ccccc3)nc2c1,6.3*,0,-22,-11,0,10
CCCCOc1c(I)cc(C(=O)O)cc1OCC,0,0,-3,-9,x,x
O=C1CCCN1CCn1cnc2c(Nc3ccc(Oc4ccccc4)cc3)nc(N3CCc4ccccc4C3)nc21,2,0,11,-6,x,x
CCn1cc(Br)c(C(=O)Nc2cccc(F)c2)n1,-1,0,-22,7,x,x
CSCc1c(C(=O)OCC(=O)Nc2sccc2C#N)oc2ccccc12,-1,0,5,-16,x,x
CC(=O)Nc1ccc2nc(NC(=O)C34CC5CC(CC(C5)C3)C4)sc2c1,0,0,-58,12,x,x
FC(F)(F)c1cccc(CNc2ncnc3nc(Nc4ccccc4)[nH]c23)c1,3,0,-1,13,x,x
[O-]/[N+](=C\c1ccc(F)cc1)c1ccccc1,-1,0,6,-1,x,x
CCCCn1c(C)c(Cc2ccccc2)[nH]c1=O,6.1*,0,9,-12,0,0
CCCCCOc1ccc(NC(=O)c2ccccc2F)cc1,-1,0,-11,5,x,x
COc1ccc(OC)c(C(=O)c2oc3ccc(Cl)cc3c2NC(C)=O)c1,1,0,8,-6,x,x
O=C(Oc1ccccc1[N+](=O)[O-])c1ccccc1Cl,10*,0,-3,10,0,-5
O=C(NCc1ccccc1F)C1CN(c2nc3ccccc3s2)C1,1,0,-36,2,x,x
N#C/C(=C\c1ccc(F)cc1)C(=O)N1CCOCC1,6.3*,0,-34,-8,1,6
COc1cc([N+](=O)[O-])cc2c1NC(c1ccncc1)C1CC=CC21 (stereo unspecified),1,0,-6,-3,x,x

# Screening results from PubChem BioAssay.
